This note sets out measurements from PubChem BioAssay AID837 (The Scripps Research Institute Molecular Screening Center, 2007).

Calls of active or inactive are those of the source.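 How the source made its calls: active means relative FRET score above 0.01, or acceptor fluorescence over 30% below the sample-well median; inactive means the rest.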

The assay has as its target Protein Rev (Human immunodeficiency virus type 1 group M subtype B (isolate WMJ22)) (UniProt P05866). Briefly: disruptors of Rev peptide-RRE RNA complex – biochemical, FRET, acceptor and relative FRET calls, confirmation (AID 837).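 Further: relative FRET combines rise in Cy5 acceptor with fall in fluorescein donor.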 The conditions noted are these: Fl-Rev peptide / Cy5-RRE RNA FRET, 1536-well; at 8 µM.

Protein Rev (Human immunodeficiency virus type 1 group M subtype B (isolate WMJ22)), sequence (P05866 whole entry, looked up): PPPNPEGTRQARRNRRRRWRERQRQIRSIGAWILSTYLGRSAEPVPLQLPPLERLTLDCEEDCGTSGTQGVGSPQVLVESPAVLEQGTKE

On to `CCCCN1CCc2c1nc1ccc(Br)cc1c2N`, for which the call was inactive.

`Cc1ccc(S(=O)(=O)c2c(COC(=O)c3ccc(Cl)cc3)c(-c3ccccc3)nn2C)cc1`: the result was inactive. The same measure for `Cc1ccc(C(=O)NNC(=O)CSc2nnc3c(n2)[nH]c2ccc(F)cc23)cc1`: “active; quenches the donor”. The same measure for `CCN(CC)CCn1c(=N)n(CCOc2ccccc2)c2ccccc21`: “inactive”; for `CC[n+]1c(/C=C/Nc2ccccc2)oc2ccccc21`: “active; fluoresces like the donor”.

In the case of `COc1cccc(Nc2nc(NCC3CCCO3)c3ccccc3n2)c1` (stereo not given), the result was inactive. Take `COc1cc2[nH]c(=O)c(C(=O)NCCCN3CCCCC3)c(O)c2cc1OC`: the call was inactive.

Turning to `OC(COCCC12CC3CC(CC(C3)C1)C2)CN1CCCCC1` (stereo not given), the call was inactive. For the molecule `COc1ccc(NC(=O)Nc2ccc(N(C)C)cc2)cc1`, the call was inactive. As for `Nc1nc(CN2CCCCCC2)nc(Nc2ccc(F)cc2)n1`, the entry is “inactive”; as for `COc1ccccc1Nc1nc(N)nc(CN(C)C2CCCCC2)n1`, “inactive”. The same measure for `O=c1nc(N2CCCC2)nc(Nc2ccccc2)[nH]1`: “inactive”; for `CCc1ccc2nc3nc(C)cc(C)c3c(N)c2c1`: “active”.

On to `C=CCn1cc(-c2ccccc2)cc(C#N)c1=O`, for which the call was inactive. As for `CN(C)CCCNC(=O)c1ccc(-c2nc(-c3ccc(Cl)cc3)cs2)cc1`, the entry is “inactive”; as for `OCCN=c1cc(-c2ccccc2)oc2ccc(Cl)cc12`, “inactive”; as for `O=c1[nH]c2cc(Br)cnc2nc1/C=C(\O)c1ccc(F)cc1`, “inactive”. The same measure for `O=C(Cn1cnc2ccccc2c1=O)N1CCOCC1`: “inactive”. As for `C/C=C/c1ccc(OCCCNC2CCCC2)c(OC)c1`, the entry is “inactive”; as for `OC(COc1ccc(C2C=CCC2)cc1)CN1CCCCC1` (stereo not given), “inactive”; as for `CCOc1cc(CNCCCN2CCOCC2)ccc1OCC(=O)Nc1cccc2ccccc12`, “inactive”. On to `CCCCOC(=O)Cn1c(=N)n(CCC)c2ccccc21`, for which the molecule was called inactive. For the molecule `OC(CNC1CCCC1)COc1c(F)cc(Br)cc1F` (stereo not given), the call was inactive. As for `CCOC(=O)c1c(C)n(C)c2ccc(O)c(CN(C)C)c12`, the entry is “active”. As for `COc1ccc(Nc2nc(N3CCCCC3)c3ccccc3n2)cc1`, the entry is “inactive”. The same measure for `CC(C)c1ccc(CNCc2ccccc2)cc1`: “inactive”; for `C[n+]1c2n(c3ccccc31)N=C(c1ccc(Br)cc1)CS2`: “inactive”. In the case of `COC(=O)c1scc(C)c1N/N=C(\C)c1ccc(F)cc1F`, the molecule was classed as inactive. As for `CC(C)(c1ccccc1)c1ccc(OCCCNCCO)cc1`, the entry is “inactive”. As for `CCN(CC)CCNC1=NCCn2c1cc1cc(OC)ccc12`, the entry is “active”. The same measure for `COC(CNc1cc(=O)oc2ccccc12)OC`: “inactive”; for `CCN(CC)CC(O)COCCC12CC3CC(CC(C3)C1)C2` (stereo not given): “inactive”. With `CCCCCCCCNc1ncnc2ccccc12`, the result was inactive.

Consider `Cc1ccsc1C1NC(=O)c2c(sc3c2CCN(C)C3)N1` (stereo not given), for which the outcome was inactive. As to `CC1CC(C)CN(Cc2nc(N)nc(Nc3ccccc3)n2)C1` (stereo not given), the call was inactive. As for `COn1cnnc1-c1ccccc1`, the entry is “inactive”; as for `COc1ccc2c3c(cccc13)NN=C2C`, “inactive”.

For `N=c1n(Cc2ccccc2)c2ccccc2n1CC(O)c1ccco1` (stereo not given), the molecule was called inactive. The same measure for `CCCCOc1ccc(NC2=NC3(CCCCC3)N=C(N)N2)cc1`: “inactive”; for `CCN1CCCC1CNC(=O)c1c(O)c2c([nH]c1=O)CCCC2` (stereo not given): “inactive”; for `CC(C)COc1ccc(Cc2cnc(N)nc2N)cc1`: “active”.

For `COc1ccc2nc(NC(=O)c3ccc(Br)s3)sc2c1`, the molecule was called inactive. The same measure for `COc1ccc(CCn2c(=N)c(C(=O)NCc3ccco3)cc3c(=O)n4cccc(C)c4nc32)cc1`: “inactive”; for `OC(CN1C2=NCCCN2c2ccccc21)c1ccc(Br)cc1` (stereo not given): “inactive”.

In the case of `COc1ccc(CN(C)C2CCCCC2)c(C)c1C`, the molecule was classed as inactive.

As for `CCN(CC)CCCNC(=O)c1cc(-c2ccc(Cl)c(Cl)c2)on1`, the result was inactive. As for `Cc1nc(Nc2ccc(F)cc2)[nH]c(=O)c1CCC(C)C`, the entry is “inactive”. The same measure for `N=c1n(CCO)c2ccccc2n1CCOc1ccccc1`: “inactive”; for `O=C(CN1C2=NCCN2c2ccccc21)c1ccc(Br)cc1`: “active”. As for `CC(=O)c1ccc2c(c1)c1ccccc1n2CC(C)C`, the entry is “inactive”; as for `CCc1nnc(NC(=O)c2ccc3c(c2)C(=O)N(C(C)(C)C)C3=O)s1`, “inactive”; as for `CN=C1c2cc3cc(OC)ccc3n2CCN1Cc1ccccc1`, “inactive”.

Regarding `COc1ccc(C(=O)c2coc3ccc(O)c(CN4CCCC4)c23)cc1`, the molecule was classed as inactive. As for `CC(=Nc1ccc(C)cc1)c1sc2ccccc2c1O`, the entry is “inactive”. Turning to `O=c1cc(-c2ccco2)oc2c1ccc1ccccc12`, the molecule was classed as inactive.

Turning to `Cc1cc(Cl)c(OCCCNCc2ccccc2)c(Br)c1`, the molecule was classed as inactive. As for `CC1=NOC(=O)/C1=C/c1ccc(N(C)C)cc1`, the entry is “active; fluoresces like the donor”; as for `CCCN1C2=NCCN2c2cc(C)c(C)cc21`, “inactive”. As for `CC1=NN(c2ccccc2)C(=O)C1N=Nc1ccc(N)cc1` (stereo not given), the entry is “active; fluoresces like the acceptor”; as for `COC(=O)c1c(C(=O)OC)n(CCCN)c2ccc(C)cc12`, “active”; as for `CCCCCCC1CC(CSC(=N)N)OC1=O` (stereo not given), “inactive”. The same measure for `C=CCNCCCCOc1c(Cl)cc(C)cc1Br`: “inactive”. Take `Cn1nc(SCC(=O)O)sc1=S`: the molecule was classed as inactive. As for `CCN(CC)CCCNC(=O)c1cc(-c2ccc(Cl)cc2)on1`, the entry is “inactive”. The same measure for `Nc1cccc2nc3ccccc3cc12`: “inactive”; for `O=c1[nH]c(Nc2ccc(F)cc2)cc2ccccc12`: “inactive”; for `NCCCC(=O)N1c2ccccc2Sc2ccccc21`: “active”. The same measure for `CC(Nc1nc(N2CCCCC2)nc2ccccc12)c1ccccc1` (stereo not given): “inactive”; for `Cc1ccc2[nH]c(=O)c3cc(C(=O)NCCN4CCN(C)CC4)sc3c2c1`: “inactive”; for `Cc1cccc(NC2=NC3(CCCCC3)N=C(N)N2)c1C`: “inactive”. Take `CCC1=NNc2cccc3c(OC)ccc1c23`: the molecule was classed as inactive. As to `CCOc1ccc2nc3ccc4[nH]onc4c3c2c1`, the call was inactive. As for `CCn1c(=N)n(CCOc2ccc(OC)cc2)c2ccccc21`, the entry is “inactive”; as for `CCOC(=O)Cn1c(=N)n(Cc2ccccc2)c2ccccc21`, “inactive”. In the case of `CCN(CC)CCOCCOc1cc(C)c(Cl)c(C)c1`, the outcome was inactive. The same measure for `CN=C1c2c(-c3ccccc3)c3cc(OC)ccc3n2CCN1C`: “inactive”; for `CCOC(=O)c1cnc(SC)nc1Sc1ccccc1Cl`: “inactive”; for `c1ccc(CSc2ncnc3c2cnn3Cc2ccccc2)cc1`: “inactive”. As for `Cc1ccc(C2NC(=O)c3c(sc4c3CCN(C)C4)N2)s1` (stereo not given), the entry is “inactive”; as for `c1ccc(COc2ccc(OCCCN3CCCCC3)cc2)cc1`, “inactive”.
